The text below walks through data of PubChem BioAssay AID1508600 (Functional Genomics Laboratory (NCATS/FGL), 2020).

The campaign covered roughly 53,000 sequences. About 3,700 (7%) were called active.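 How the source made its calls: active means gene knockdowns whose robust z-score for IL-1 alpha signal is at least 2 or at most -2, so actives lie on both sides; inactive means the rest.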 The full list was thinned out, with actives kept by preference.

The assay in a line: Components of the Cytosolic LPS Sensing Pathway: Gene Identification via Genome-wide siRNA Screen.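 Further: robust z of the log signal after scaling to non-targeting control siRNA wells of the plate.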 To be noted: RAW264.7 macrophages, IL-1a HTRF, actives lie on both sides, screened at 100 nM (by protocol), cells primed 5 h with Pam3CSK4 first. In short, it runs like this:
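IL-1a HTRF of supernatants after 24 hour LipidA transfection of Pam3CSK4-primed (5 hours) RAW264.7 cells, 48h post-siRNA transfection (100 nM). Scores: percent of plate negative-control median, then log-based robust z-score.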
In general terms: In TR-FRET formats the signal depends on donor and acceptor labels being close together.
Regarding GGAAGACAACUGUUGUGGCTT against Dagla, the z-score was -0.54 (inactive). The figure for GGUUAUCAUACUUUUUGUGTT against Phf10 is -0.582 (inactive); for GGCGGAUACUUGAUCGAAATT against Exoc3 it is 2.41 (active); for CGGUAUAUAGAUCACUUCUTT against Olfr56 it is 0.276 (inactive). Take CCGCUACAGGUUUACCAAGTT against Rhox8: the z-score is 0.129 (inactive). The figure for CGGACAAAGGACGAGUGUUTT against Fn3krp is 3.02 (active); for GGGUGUCACAAAAUAAAAUTT against Sigirr it is -0.245 (inactive). The figure for GGUGUAUCUGUUCUGUUAATT against Impg1 is -0.559 (inactive); for GCUAUUGGUGCUUCAGUCCTT against Rtel1 it is -0.458 (inactive); for GGCCACAGUAAUGGGAAAUTT against Cga it is -0.208 (inactive). With GGGAUUCAGUAUAAAACACTT against Nup37, the z-score was -1.25 (inactive). The figure for CCGAUCUGAUAUAGUAGAATT against Stk31 is 2.18 (active); for GGGAUUGGGUAUUUUUUAGTT against B4galt1 it is -0.432 (inactive); for GGUGGAGCAGAUGAAGAACTT against Hspbp1 it is 0.447 (inactive).

Consider GCAGGCUAUGUUCUGGAAUTT against Zfp212, for which the z-score is 2.34 (active).

With GGAAAGACAAAGAACUCUATT against Ssu72, the z-score is -0.535 (inactive). In the case of GGCAUAGCUCAGUGAUAGCTT against Tmem19, the z-score was 0.117 (inactive). Turning to GCAUAAAGCAGUCAUGCUUTT against Gskip, the z-score is -0.989 (inactive). The figure for CGUAUAUCCGGUCAGAAGATT against Cnot4 is 0.634 (inactive); for GGAAAAGAAAAUCGAGACCTT against Ubap2l it is 0.776 (inactive); for GCCGCUACUCUCCUCAAAATT against Card19 it is -0.329 (inactive). As to GGAAUGGAGUUUGGUUUUGTT against Extl1, the z-score is 2.67 (active). With GGUAGACACCUUGUUCUUATT against Nap1l3, the z-score is 1.03 (inactive).

As to GGACUUCGUGAACAAGAUCTT against Grin2b, the z-score is -0.439 (inactive).

As for GCAGCAUUGACUGAAGAUCTT against Lce1m, the z-score was -0.316 (inactive). The value for GGGUCUAGAGUGCAUCUUCTT against Krt78 was 0.418 (inactive); that for GAACUUUUUUUCUGUGAACTT against Olfr175 was -1.58 (inactive); that for GGUUUUGUUAAAGAAGACGTT against 4833439L19Rik was -2.25 (active). The value for GGAAUGUCACUUUGACUCUTT against Arxes1 was -0.533 (inactive); that for GGUUUGUAAAGGUUAUGACTT against Nell2 was 0.0203 (inactive). The figure for GGUGUUAUCUGCAUCAUCATT against Cyp4f15 is -1.42 (inactive).

On to CGAAAGGUCAAAUUAACAGTT against Serpinb5, for which the z-score was 1.23 (inactive). With GGAAGACAUAUUAACUACUTT against Gpr37, the z-score was 0.544 (inactive).

Consider CCUGAAUUACAGGGACCAGTT against Znrd1, for which the z-score was 3.49 (active). With CGUGUUCAGCGUAGAAACUTT against Ttll1, the z-score is 0.283 (inactive). The figure for GGGUCACAGAGGUUACCCATT against Col2a1 is 1.25 (inactive). The value for GGACACUAUACAAAUUUCGTT against Fank1 was -0.109 (inactive); that for GGUGUUUAUCGACAGGUACTT against Myo15 was 0.126 (inactive); that for CUUGUCAAGUGAUGAAAUGTT against Xlr was -0.546 (inactive). The value for GCUUUGUGAUGGAUUACUATT against Ccl4 was 1.85 (inactive); that for GCUCAUCAAGCUGUACCUATT against Eif2b1 was 1.16 (inactive).

Consider “CCUCAUCCUUAGUUGUUUUTT against Ift88”, for which the z-score is -0.15 (inactive). With CCCAGAAGCCUUAUCGUCUTT against Mzt1, the z-score was 2.37 (active). For GCUCAAAUAACUCCACCACTT against Pola1, the z-score is -1.73 (inactive).

For the sequence GGCAUCCUGUUGAAACUGATT against Vezt, the z-score was -0.962 (inactive). GGACCGUAUCCCAAAAGAUTT against Klf1: the z-score was -0.968 (inactive).

As to GGUCUGCUUUGUCUUGGUGTT against Olfr829, the z-score is 0.126 (inactive). The value for GGAUAUGCUCAGAGGUUUUTT against Pex11g was 2.2 (active).

With GGAGCUCUACAUCAUAGACTT against Lhx1, the z-score is 0.579 (inactive).

In the case of GGAAAAACAUGCCAAAAAATT against Mettl15, the z-score was -0.222 (inactive). Turning to CGCAGGUAAUUUGUUUGUGTT against Mtnr1b, the z-score was 1.16 (inactive). On to GGCUCUAACAGCUACAUGUTT against Hspb7, for which the z-score was -2.21 (active).

In the case of GGGCAGAUCCUAAUAAGCATT against Irs3, the z-score was -1.21 (inactive).

Consider GGAAUCUCCACCAUACAGGTT against Vmn1r26, for which the z-score is -0.263 (inactive). On to GGAGGAUUACAACACUGUUTT against Enpp3, for which the z-score was -0.617 (inactive). As for GGGAUACCCGGCGUAAUCUTT against Col4a2, the z-score was 1.31 (inactive). CCUCUGUCAGUUGGUUAACTT against Mon2: the z-score was -2.33 (active).

As for GGAAAAUGUGAAACAGCUATT against Dhx40, the z-score was -0.873 (inactive). The value for GGAGAUAAUCCUGAAUGGCTT against Hsd3b6 was -1.18 (inactive). The value for GGAUCUGAGCCUUAACAAGTT against Lpcat3 was 2.92 (active); that for GGUAACAUGGCAGAUUUUATT against Aif1l was 0.618 (inactive). Consider CCCAAGAUGGUAGCAGACATT against Tbxas1, for which the z-score is -0.00814 (inactive). The figure for GAGGGAUAUGUGAAGCCUCTT against Mospd3 is -0.806 (inactive). The value for GCGAAAUCAACAGUCAAUUTT against Ep300 was 0.458 (inactive); that for GCAUAUCCUAAACACUGUUTT against Pqlc3 was -0.966 (inactive); that for GGUGUCCACAUUAAAUUACTT against Foxb1 was 2.21 (active). The figure for GGGCAUCAGCAUUUGGUCATT against Med1 is 0.698 (inactive); for GGUAAUAGGAGAUACUGUGTT against Gzme it is 0.624 (inactive); for GGAUCAAGACAAAAAACUUTT against Arhgap17 it is -0.17 (inactive). GGAUGUUUUCCCGACAAGATT against Angptl1: the z-score is -1.27 (inactive). The value for GGAAUACAAAUUCAAGAUCTT against Vamp5 was -0.82 (inactive); that for GCCGUUUUAAGAUACCGAUTT against Pde1c was 0.642 (inactive).

Regarding GCAAUGGUUGAAGAAAUUUTT against Tnip3, the z-score was 0.69 (inactive). The figure for GGAGUCUCCCAAAUGAAGATT against Son is -2.84 (active); for GGGCAAGAACUACAUCUGCTT against Wdr18 it is -0.288 (inactive); for GGCACAUUAGUAGAACACATT against Sorcs2 it is -0.243 (inactive). The figure for CGAACUGAAGGUUUUCAAUTT against Knstrn is 0.422 (inactive); for CCUAUAAUGGAGAUGAUACTT against Spty2d1 it is -0.46 (inactive).

For CGUGUAGCAAUGAGAUAUUTT against Trpc5, the z-score is 0.162 (inactive). Turning to GGAUGUGGUUCGAGUAUGGTT against Pou5f1, the z-score is 1.79 (inactive). As for GCUACAGGUCAAUGUCGUGTT against Tcte2, the z-score is -1.61 (inactive). Regarding GCUGGUCUUUCAAGUCAAGTT against Stat5b, the z-score was 2.62 (active).

In the case of GGUGCAUGAAGAGUUAAAATT against Jade1, the z-score was 1.5 (inactive). The value for CCCGUAUCUUUUUAGCUAATT against A630038E17Rik was 0.35 (inactive); that for GGCAUCUAGGAGAACCUCATT against Insig2 was -1.01 (inactive). The figure for GGAGGUAUUAUCUGAAUUGTT against Utp14a is 1.17 (inactive); for GGCAGACAACUUCUACCAATT against Crim1 it is 2.52 (active).

For CCAGGAACAGCUAUCGGAUTT against Homer2, the z-score was -0.271 (inactive). As for GGUCCUCAAGAUCUUUGUGTT against Extl1, the z-score is 0.0445 (inactive).

On to GGAGACUUCAGCACCUUUGTT against C4a, for which the z-score is 0.455 (inactive). The figure for GGUUCCUUAAUUUAUUGCCTT against Fbxl22 is 2.31 (active); for GGAGAAGGUAGUUCUGAAATT against Slc7a11 it is -0.349 (inactive). The value for GGUUCUACAUGUGAAACAATT against Zfp143 was -2.15 (active); that for GUCUUGCGUGACAACAUCCTT against H4c14 was 0.718 (inactive); that for CGUCCCUAGUAUAAAAAGATT against Cxxc5 was -0.273 (inactive). The figure for CGGUACAAGCUAGACCUCATT against Mettl26 is 0.493 (inactive). With CCUAGACUUGAACAAACACTT against Lsm12, the z-score is -2.11 (active). The value for GGAUCGAAUCUUUACCUAUTT against Col9a1 was 0.932 (inactive); that for GGUCUUCUGAAGAUGGCGUTT against Pja2 was 1.39 (inactive); that for CCUACGUCCAGUAGUGCAGTT against Ahdc1 was 1.43 (inactive). Consider GGCUCAGAUUUUGUGAUUCTT against Olfr894, for which the z-score is -1.44 (inactive). GCUAUGACCGGAGGUUCUATT against Morn5: the z-score is 0.555 (inactive). Turning to CCAGGAGGAUACAAUCCCUTT against Rgs3, the z-score was -3.38 (active).

As to CCGAAUCUCUCACGUGCCATT against Rtn4r, the z-score was -0.474 (inactive). For GCUAAAAGGUAAGUACUUCTT against Lncpint, the z-score is 0.981 (inactive).

In the case of GGUAGCUCUGAGACAAUUCTT against Pkhd1l1, the z-score is 0.857 (inactive).

GCCAAUUGGACCUUAGAAATT against Nup107: the z-score is -2.58 (active). The value for GCUCAAGUUAAUCUGUUGUTT against Ywhae was 0.962 (inactive).
